HIF-2a inh = inhibitors of HIF-2a; AID 624352; 786-0 RCC cells HIF-2a reporter, luciferase luminescence, overnight; hit rate 0.72% among 360,000; inhibition, % at 18.8 µM;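 active = inhibition of the luminescence signal of 40% or more relative to plate controls, in a single-dose primary screen at 18.75 µM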
Peg3 prom inh = reduces Peg3 promoter-driven luciferase expression in HeLa | HeLa PEG-Prom luciferase reporter, luminescence, overnight | inhibition, % at 20 µM | hit rate 1.7% among 360,000 | AID 588405;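 active = inhibition of at least 50% at 20 µM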
TRPM1 prom inh = inhibitors of MITF-driven TRPM1 promoter in melanoma cells; SK-MEL-5 TRPM1 promoter luciferase, 24 h; inhibition, % at 12.5 µM; hit rate 0.83% among 330,000; AID 488899;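 active = mean inhibition across replicates of 60% or more, whatever share of single replicates reaches that level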
B2AR ag = human beta-2 adrenergic receptor agonism by FAP | response, % (test concentration not listed) | Am2.2-beta2AR cells, FAP receptor internalization, flow cytometry | hit rate 0.43% among 340,000 | AID 504454;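 active = response above a set limit, near 3 SD of response in nonfluorescent compounds, cut at about 42% in these data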
Target sequence (P07550 whole entry, looked up): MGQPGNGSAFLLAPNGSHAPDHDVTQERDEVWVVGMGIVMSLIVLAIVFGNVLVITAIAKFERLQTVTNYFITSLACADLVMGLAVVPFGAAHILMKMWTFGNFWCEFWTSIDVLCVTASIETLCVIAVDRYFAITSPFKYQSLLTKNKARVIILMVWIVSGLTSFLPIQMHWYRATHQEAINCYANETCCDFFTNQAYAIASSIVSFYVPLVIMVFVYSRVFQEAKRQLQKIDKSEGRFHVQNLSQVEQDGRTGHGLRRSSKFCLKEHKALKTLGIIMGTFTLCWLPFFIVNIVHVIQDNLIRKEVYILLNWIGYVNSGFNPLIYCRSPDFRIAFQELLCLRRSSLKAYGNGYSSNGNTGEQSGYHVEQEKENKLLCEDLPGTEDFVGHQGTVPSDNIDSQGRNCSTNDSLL
CF NFkB inh = blocks PAF-induced NF-kB reporter in cystic fibrosis cells; AID 588850; hit rate 0.86% among 360,000; inhibition, % at 5 µM; KKLEB NF-kB-GFP reporter, GFP fluorescence overnight;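 active = at least 50% inhibition at 5 µM, scaled per plate between neutral and stimulator controls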;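 also: PAF is a Pseudomonas aeruginosa culture filtrate used as stimulus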
KKLEB cytotox = counter-screen for CF NF-kB inhibitors: cytotoxicity. hit rate 0.36% among 360,000. KKLEB CF airway cells viability, ATPlite luminescence, overnight; active compounds read low; cells stimulated with P. aeruginosa culture filtrate. activity change (cytotoxicity), % at 5 µM. AID 602141;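 active = corrected activity change at or below -50% at 5 µM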
Hits are given with their value; - = inactive; ? = inconclusive; . = no result shown. Only some compounds are listed: those with a hit (about 2.8% of all), similar ones and a draw of the others.

SMILES	HIF-2a inh	Peg3 prom inh	TRPM1 prom inh	B2AR ag	CF NFkB inh	KKLEB cytotox
C[C@@H]1CN([C@H](C)CO)C(=O)CCCn2nncc2CO[C@@H]1CN(C)C(=O)C1CCCCC1	-	-	.	.	-	-
Cc1ccc2c(c1)c1c(n2CC(O)CNC2CCCC2)CCCC1 (stereo unspecified)	-	61	-	-	-	-
COc1ccc(-c2cc(NC=O)c3ncc(-c4ccc(OC)c(OC)c4)n3c2)cc1OC	-	58	.	.	-	-
O=C(Nc1ccn(Cc2ccccc2F)n1)c1ccc(COc2ccc(Br)cc2)cc1	-	-	-	-	-	-63.8
O=[N+]([O-])c1ccc(N2CCN(Cc3ccccc3)CC2)c2c1no[n+]2[O-]	-	95	.	.	-	-61
COc1ccc(-n2sc3ccc(F)cc3c2=O)cc1	-	-	-	-	-	-
Cc1cc(C(=O)CSc2nnc(-c3cccc(F)c3)n2N)c(C)n1Cc1ccc2c(c1)OCO2	-	-	-	82	-	-
O=C(CCNC(=O)c1ccc(Cl)cc1)Nc1cc(C(F)(F)F)ccc1N1CCOCC1	-	-	.	.	-	-
CC(C)(C)c1ccc(CC(=O)N2CCC2(C)C(=O)NCc2ccc3c(c2)OCO3)cc1 (stereo unspecified)	-	-	.	.	-	-
CCOC(=O)C1=C[C@@H](C(C)C)N(S(=O)(=O)c2ccc(C)cc2)[C@H]1c1ccc(C(C)C)cc1	-	-	.	.	-	-
CCOc1ccc(/C=N/NS(=O)(=O)c2ccc(C)cc2)cc1OC	-	-	-	-	-	-
COc1ccc2cc(C(N)=O)c(=Nc3ccccc3)oc2c1	-	-	-	-	-	-
CC(=O)Nc1nc2c(s1)CCc1ccccc1-2	-	-	-	-	-	-
Cc1ccc(C(=O)c2oc3ccc(Cl)cc3c2NC(=O)CN2CCN(C)CC2)cc1	-	107.2	-	-	-	-
COCCOC(=O)/C(=C/c1ccc(OC(=O)c2ccccc2)cc1)C(C)=O	-	-	-	43	-	-
COc1cccc2sc(N(CCCN(C)C)C(=O)c3ccc(S(=O)(=O)N4CCCc5ccccc54)cc3)nc12	-	53.6	-	-	-	-
CCc1ccc2nc(N(CCCN(C)C)C(=O)c3ccc(S(=O)(=O)N4CCCc5ccccc54)cc3)sc2c1	-	106.1	-	-	-	-
COCCNC(=O)C1(C)CCCN(Cc2ccc(C)c3ccccc23)C1 (stereo unspecified)	-	-	.	.	-	-
COc1ccc(-c2cccc(-c3cc(=O)oc4cc(OC)cc(OC)c34)c2)cc1	-	-	67	-	-	-
COc1ccc(C=CC(=O)c2ccc3cc(OC)c(OC)cc3c2)cc1OC	-	92	.	.	-	-
CC(C)Cc1ccc(CN2C(C)C(=O)N(Cc3cn(Cc4ccco4)nn3)CCS2(=O)=O)cc1 (stereo unspecified)	-	-	.	.	-	-
CC(C)CN(C(=O)COC(=O)c1cncc(Br)c1)c1c(N)n(Cc2ccccc2)c(=O)[nH]c1=O	-	-	-	-	-	-
N#Cc1ccc(OCC(=O)OCC(=O)c2ccc[nH]2)cc1	-	-	-	49	-	-
COc1cccc(S(=O)(=O)N(C)C[C@@H]2OCc3cnnn3CCCC(=O)N([C@@H](C)CO)C[C@@H]2C)c1	-	-	.	.	-	-
COc1ccc(Oc2ccc(/C=C/C(=O)c3cccc(OC)c3)cc2[N+](=O)[O-])cc1	-	114	-	-	-	-
SMILES	HIF-2a inh	Peg3 prom inh	TRPM1 prom inh	B2AR ag	CF NFkB inh	KKLEB cytotox
CCOc1ccc(Br)cc1C(=O)Nc1ccc(C(=O)NCC(C)C)cc1	-	95.1	-	-	-	-
OC[C@@H]1CN(Cc2ccc(-c3ccccc3)cc2)C[C@H](n2cnc3c(NCc4ccc(F)cc4)ncnc32)O1	-	-	.	.	-	-
O=C(/C=C/Nc1ccccc1F)c1cccs1	-	-	-	-	-	-
CC1(C)Cc2ccccc2C2=NNC(=O)C2=N1	-	-	95.9	-	75.4	-
N#Cc1ccc(NC(=O)Nc2ccc(Oc3ccc(NC(=O)Nc4ccc(C#N)cc4)cc3)cc2)cc1	-	57.2	?	-	-	-
O=C(N/N=C/c1ccccn1)c1cc(-c2ccccc2)nc2ccccc12	-	65.5	.	-	-	-
O=C(N/N=C/c1ccc([N+](=O)[O-])s1)c1ccncc1	-	-	?	-	-	-
CCN1c2ccccc2NC2N=C(OC)C(c3ccccc3)C21 (stereo unspecified)	-	-	87	-	-	-
CN1CCN(C2=Cc3cc(Cl)ccc3Sc3cc(F)ccc32)CC1	-	94	-	.	-	-
CCc1nc2ccc(C(=O)Nc3cc(-c4ccccc4)ccc3OC)cn2c1N(CC)CCN(C)C	-	84	.	.	-	-
Cc1ccc(CNc2nc(NCC3CC3)nc3ccsc23)c(C)c1	-	77	.	.	-	-
OC[C@@H]1CN(Cc2cccc3ccccc23)C[C@H](n2cnc3c(NCc4ccco4)ncnc32)O1	-	-	.	.	-	-
Cc1ccc2nc(NNC(=O)c3ccc(S(=O)(=O)N4CCc5ccccc5C4)cc3)sc2c1	-	-	77.8	-	-	-
CCOC(=O)C1=C(C)NC(C)=C(C(=O)OC)C1c1cccc(Cl)c1Cl (stereo unspecified)	-	-	-	-	-	-
Cc1ccc(-n2ncc3c(N4CCN(c5ccccc5)CC4)ncnc32)c(C)c1	-	97	-	-	-	-
Cc1ccc(S(=O)(=O)c2c(C)nn(C(C)(C)C)c2OC(=O)c2ccc(Br)o2)cc1	-	70	-	-	-	-
COc1ccc(CN2C(=O)C3C4C=CC(C4)C3C2=O)cc1 (stereo unspecified)	-	-	-	-	-	-
CC(C)(C)c1cnnn1-c1ccc(C(=O)CCl)cc1	-	-	-	44.6	-	-
NCC12CC3CC(C1)CC(c1ccc(Cl)cc1)(C3)C2	-	107.6	-	-	-	-
C[N+]1(C)CCC(OC(=O)C(O)(c2ccccc2)C2CCCC2)C1 (stereo unspecified)	-	-	-	-	-	-
Cc1c(C(=O)NCC2COc3ccccc3O2)oc2ccc(S(=O)(=O)N3CCOCC3)cc12 (stereo unspecified)	-	72.9	-	-	-	-
CCC(=O)NC(c1ccc(Cl)cc1Cl)c1ccc2cccnc2c1O (stereo unspecified)	-	-	-	-	-	-
Cn1cc(C(=O)c2ccc(Cl)cc2Cl)cc1C(=O)N/N=C(\N)COc1ccc(F)cc1	-	-	-	-	-	-
O=C(CCCN1C(=O)/C(=C/c2ccc3c(c2)OCO3)SC1=S)Nc1ccc(C(=O)O)cc1	69	-	-	-	-	-
CC1(c2nnnn2-c2ccc3c(c2)OCCO3)CCC(=O)N1Cc1cccc(C(F)(F)F)c1 (stereo unspecified)	-	.	.	.	.	.

Screening data from PubChem BioAssay.
